D2 antagonist: D2 dopamine receptor (human) antagonism; inhibition, % at 10 µM; actives 2% (n = 340,000); P14416; AID 485344; HEK293 TREx D2 cells, calcium flux, dopamine EC80; in the data active = inhibition above about 30%; inactive = below that, where a call was filed; also: 0% is about no effect
Target sequence (P14416 whole entry, looked up): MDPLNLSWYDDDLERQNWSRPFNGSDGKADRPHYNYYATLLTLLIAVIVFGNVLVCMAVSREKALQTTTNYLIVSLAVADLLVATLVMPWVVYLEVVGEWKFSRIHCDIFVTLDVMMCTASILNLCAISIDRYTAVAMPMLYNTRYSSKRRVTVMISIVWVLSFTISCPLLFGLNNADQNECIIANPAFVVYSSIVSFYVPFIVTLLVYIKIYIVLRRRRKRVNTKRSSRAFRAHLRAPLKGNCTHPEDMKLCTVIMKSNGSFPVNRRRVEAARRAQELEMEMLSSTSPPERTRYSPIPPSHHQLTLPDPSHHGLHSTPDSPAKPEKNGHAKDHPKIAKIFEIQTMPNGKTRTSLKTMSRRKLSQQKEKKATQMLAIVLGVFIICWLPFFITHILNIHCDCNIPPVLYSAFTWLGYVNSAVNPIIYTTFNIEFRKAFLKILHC
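Inhibition of EC80 dopamine-driven calcium flux, recorded kinetically, defines activity here; cells are a tetracycline-induced HEK293 T-REx line expressing force-coupled D2.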
D2 PAM-1: positive allosteric modulators of human D2 dopamine receptor; AID 624464; P14416; actives 0.23% (n = 360,000); potentiation, % (test concentration not listed); DiscoveRx D2 beta-arrestin cells, luminescence, 90 min; 100% = 57 uM dopamine signal; in the data active = potentiation above about 50%; inconclusive = mostly about 30% to 49%
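PathHunter D2 cells, attached overnight at 37 deg C, received compound in DMSO plus dopamine at EC20 (50 nM final) for 90 min at 37 deg C. Beta-arrestin recruitment was read as luminescence after 1 h with detection reagent at ambient temperature.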
D2 ag-1: agonists of human D2 dopamine receptor; P14416; actives 0.53% (n = 340,000); HEK293 T-REx D2 cells, calcium flux agonist mode; activation, % at 2 µM;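 active = activation over 3 SD above normal in the single-dose calcium agonist read, cut at about 30% in these data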; also: 0% is about no effect
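Calcium-flux readout, 1 cycle/sec over 180 s following compound pin transfer, in inducible HEK293 Trex D2 cells (force-coupled); dopamine controls included. Positive calcium responses during this window marked compounds as potential agonists.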
D2 PAM-2: positive allosteric modulators of human D2 dopamine receptor | AID 485347 | potentiation, % at 10 µM | HEK293 T-REx D2, calcium flux, EC20 dopamine potentiation | actives 0.34% (n = 340,000) | P14416;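 active = potentiation over 3 SD above the plate norm, cut at about 30% in these data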; also: 0% is about no effect
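Potentiation of an EC20 dopamine calcium response is measured in a force-coupled, tetracycline-inducible Hek293 Trex D2 line. Compound-only kinetic reads over 180 s flag agonists before dopamine addition.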
D2 ag-2: human D2 receptor agonism in beta-arrestin assay | DiscoveRx PathHunter D2 beta-arrestin, luminescence, 90 min; 100% = 57 uM dopamine signal | activation, % (test concentration not listed) | actives 0.084% (n = 360,000) | AID 624465; in the data active = activation above about 40%; inconclusive = between about 15% and that limit
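DiscoveRx PathHunter D2 beta-arrestin cells (2,100/well) attached overnight, then compound-stimulated 90 min at 37 C in HBSS/10 mM HEPES/0.1% Tween-20 buffer; beta-galactosidase complementation read by luminescence after 1 h at ambient temperature. Dopamine 57 uM final (EC100) as control.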
Apoferritin bind: binds horse apoferritin like a general anesthetic | actives 0.074% (n = 350,000) | Potency, µM (highest dose often 77.5 µM), for the others: top-dose activity change, negative = displacement, actives largely listed as inhibitors | apoferritin/1-aminoanthracene competitive binding, fluorescence | AID 485281 | P02791; active = well fitted inhibition curve with a large enough effect; inconclusive = small, poorly fitted or top-dose-only effect; inactive = no such curve, though single readings can be large or run the other way; also: potency is read from the fitted curve at half-maximal effect; % is scaled to controls: 0 for no effect and ±100 for the full control effect; nearly all actives have a fitted effect of over 20% in size
Target sequence (P02791 2-175 limits assumed): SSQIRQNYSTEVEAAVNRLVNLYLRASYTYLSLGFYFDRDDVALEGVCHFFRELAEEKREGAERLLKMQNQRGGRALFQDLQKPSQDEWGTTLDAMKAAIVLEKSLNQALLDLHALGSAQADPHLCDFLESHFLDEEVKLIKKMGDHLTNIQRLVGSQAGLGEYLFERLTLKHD
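Apoferritin-based anesthetic binding model; compound displacement of fluorescent 1-AMA measured as endpoint fluorescence after 10 minutes at room temperature, scaled to free-ligand and complex controls.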
* = called active by the depositor; ? = inconclusive; nt = not tested or not shown; ! = not active in a repeat. Only some compounds are listed: those with a hit (about 2.5% of all), similar ones and a draw of the others.

SMILES	D2 antagonist	D2 PAM-1	D2 ag-1	D2 PAM-2	D2 ag-2	Apoferritin bind
Cc1cnn(C(=O)c2cc(-c3ccccc3)nc3ccccc23)c1	55*	-13	0	-8	1	-18%
O=C(Nc1cccc([N+](=O)[O-])c1)C1CC(=O)N(C2CCCCC2)C1 (stereo unspecified)	31*	-24	-1	-18	-3	-20%
CC12CN(Cc3ccccc3)CC(C)(CN(Cc3ccccc3)C1)C2=O	-9	-8	1	5	1	-10%
Brc1ccccc1-c1nnc(COc2cccc3cccnc23)o1	38*	20	1	0	7	-22%
CCOC(=O)C1CCCN(CCC(=O)Nc2c(C(=O)OC)[nH]c3cc(OC)ccc23)C1 (stereo unspecified)	-23	4	18	-21	-1	-12%
CC(CNC(=O)CCS(=O)(=O)c1cc2c(cc1Cl)NC(=O)CO2)c1ccccc1 (stereo unspecified)	-22	0	0	16	4	-13%
O=C(NNC(=S)NCc1ccco1)c1ccc(Cl)s1	33*	10	0	3	-3	-12%
COc1ccc(C(=O)N/C(=C\c2cc(OC)c(OC)cc2[N+](=O)[O-])C(=O)NCCO)cc1	39*	2	1	-12	0	-3%
Cc1nc2sc3c(c2c(=O)[nH]1)CCCCC3	15	-2	0	-4	-2	-11%
COCC(C)NCc1cccc([N+](=O)[O-])c1 (stereo unspecified)	-7	-12	0	5	0	-7%
O=C(c1ccccc1F)N1CCCC(c2ccccc2)C1 (stereo unspecified)	-7	-7	0	12	0	-23%
Cc1onc(-c2ccccc2Cl)c1C(=O)NCc1cccs1	nt	-8	nt	2	-1	-14%
Cc1cc(C)c2c(N)c(-c3nc4ccccc4[nH]3)sc2n1	-9	-15	-1	1	-1	107%
CCOC(=O)c1csc(NC(=O)C(C)(C)C)n1	41*	-5	-1	-6	-6	-2%
Cc1ccc(C(=S)N2CCN(Cc3ccccc3)CC2)s1	50*	-9	0	-32	4	-23%
CN1CCN(c2nc(-c3cccs3)cc(C(F)(F)F)n2)CC1	32*	-23	-1	-15	-1	-19%
COc1ccc(CN2CCN(C(=O)c3ccc(F)cc3)CC2)c(OC)c1	20	-2	-2	-2	-4	-11%
O=C(COc1nsnc1N1CCOCC1)N1CCOCC1	5	-9	0	-2	-2	-6%
Cc1ccn2c(=O)nc(SCC(=O)Nc3cc(C)on3)nc2c1	42*	1	-1	-10	-1	nt
COc1ccc(Cl)cc1NC(=O)CCCN1C(=O)C(c2ccccc2)Oc2cccnc21 (stereo unspecified)	nt	nt	0	-6	nt	152%
CCn1nc(C)c(NC(=O)CCSc2nc(-c3ccco3)cc(C(F)(F)F)n2)c1C	12	11	0	31*	-1	-18%
COc1cc(SC)ccc1C(=O)Nc1nc2ccccc2[nH]1	34*	-13	1	-7	-11	-4%
Cc1ccc(-n2[nH]c(C)c(C=Nc3ccc(S(=O)(=O)Nc4nc(C)cc(C)n4)cc3)c2=O)c(C)c1	-5	12	1	6	-1	5%
O=C1OC(N2CCN(C(=O)C3CCCO3)CC2)c2ccccc21 (stereo unspecified)	-11	55*	0	-5	3	-5%
Nc1c2c(nc3ccccc13)N(C1CCCCC1)CC2	24	-39	-1	-29	0	4%
SMILES	D2 antagonist	D2 PAM-1	D2 ag-1	D2 PAM-2	D2 ag-2	Apoferritin bind
CCCC(=O)Nc1ccc2oc(-c3cccnc3)nc2c1	32*	?	-1	13	-2	-9%
Cc1ccc(NC(=O)[C@H](NC(=O)[C@@H]2Cc3ccccc3CN2)c2ccccc2)cc1	-6	-33	1	-24	0	-13%
CC(C)CCNC(=O)c1ccc2c(c1)N(C)C(=O)c1ccccc1S2	47*	-23	2	-21	-2	2%
O=C(O)c1ccc(COc2ccc(/C=N/NC(=O)c3cccs3)cc2)cc1	11	-8	-1	11	2	-17%
Cc1ccccc1CNC(=O)C(=O)NCC(c1ccco1)S(=O)(=O)c1ccccc1 (stereo unspecified)	nt	nt	-3	-5	nt	-4%
COC(=O)/C(=C\Nc1ccccc1N)c1ncc(C(F)(F)F)cc1Cl	3	-13	-1	-3	-4	0%
Cc1cc(C)cc(NC(=O)CCCn2nc(C)c3c(C)n(-c4ccccc4)nc3c2=O)c1	-19	-11	1	33*!	-5	-18%
O=C(CSc1nc2sc3c(c2c(=O)[nH]1)CCCC3)NCCO	42*	-8	0	-8	-6	4%
Cc1ccc(NC(=O)[C@@H]2CCCN2S(=O)(=O)c2ccccc2F)cc1	-12	2	1	1	-2	-5%
Cc1ccc(S(=O)(=O)N(C)C)cc1NC(=O)Nc1ccccc1F	64*	-14	-1	-27	-3	-4%
CN(CC1CCN(CCc2cccc(C(F)(F)F)c2)CC1)C(=O)c1ccc(F)cc1	58*	-26	0	-19	5	-13%
CCOc1ccc2ccccc2c1/C=N\NC(=O)OC	-1	-20	-1	-3	0	41%
COc1cccc(NC(=O)CN(C)C(=O)CN2C(=O)NC3(CCCC3)C2=O)c1	-4	22	-1	7	-3	nt
COc1ccc(-c2nnn(CC(=O)c3c[nH]c4ccccc34)n2)cc1OC	-10	5	-1	-8	2	-15%
NC(=O)c1cccn1Cc1cccc(Cl)c1	14	-12	1	9	-2	?
COC(=O)c1cc2c(C)c(C)c3ccccn3c-2c1C(=O)OC	0	-16	2	3	0	4%
Cc1cccc(NC(=O)CCNC(=O)c2ccccc2)c1	35*	-2	-4	6	0	-3%
Cc1ccc(C(=O)NNC(=O)C2CSC3(C)CCC(=O)N23)cc1 (stereo unspecified)	2	-1	0	-5	2	nt
CCOc1ccc(-n2c(SCC(=O)NC)nnc2-c2ccco2)cc1	36*	-2	0	7	2	4%
CN(C(=O)CCl)C1CCCc2ccccc21 (stereo unspecified)	-12	-15	0	34*	-4	-11%
O=C(O)CC1(CC(=O)N2CCOCC2)CCCC1	4	2	0	36*	-3	6%
